# Rows were chosen to be rich in hits. Some 7.3% of all compounds tested hit in one or more screens of this group.
# SMN2 splice enh: enhancers of SMN2 splice variant expression. HEK293 SMN2-luciferase splicing reporter, luminescence, 30-36 h. Potency, µM (doses to about 46.1 µM), inactives show top-dose activity change, positive = activation, most hits filed as activators. actives 2.8% (n = 210,000); further: % of control where 0% means no effect; nearly all actives have a fitted effect of over 55% in size
#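 HEK293 cells carry an SMN2 […]–luciferase reporter in which exon 7 inclusion puts luciferase in frame. Cells were plated 10-12 h before compound addition, then incubated 30-36 h at 37C. ONE-Glo luminescence was read; sodium butyrate at 4.5 mM final served as control.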
# NPC1 promoter act: activators of NPC1 promoter; Huh7 NPC1 promoter luciferase reporter, 24 h; Potency, µM (top dose mostly 9.22 µM), without a hit: at the highest dose activation, hits mostly activators; actives 2.4% (n = 320,000); AID 485313; further: % of control where 0% means no effect; nearly all actives have a fitted effect of over 60% in size
#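 In 1536-well qHTS, Huh7 cells harboring an NPC1 promoter–luciferase construct received compound for 24 h; activation was quantified by luminescence following luciferase reagent addition.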
# FLuc counter: firefly luciferase modulation, counter-screen for miR-21 project; AID 588342; P08659; purified FLuc, Km substrates, luminescence inhibition; Potency, µM (highest dose often 57.5 µM), for inactives: top-dose activity change, negative = inhibition, hits mostly inhibitors; actives 6.9% (n = 360,000);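 further: plate controls were vehicle for no effect and reference inhibitor for full effect; nearly all actives have a fitted effect of over 55% in size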
# Target sequence (P08659 whole entry, looked up): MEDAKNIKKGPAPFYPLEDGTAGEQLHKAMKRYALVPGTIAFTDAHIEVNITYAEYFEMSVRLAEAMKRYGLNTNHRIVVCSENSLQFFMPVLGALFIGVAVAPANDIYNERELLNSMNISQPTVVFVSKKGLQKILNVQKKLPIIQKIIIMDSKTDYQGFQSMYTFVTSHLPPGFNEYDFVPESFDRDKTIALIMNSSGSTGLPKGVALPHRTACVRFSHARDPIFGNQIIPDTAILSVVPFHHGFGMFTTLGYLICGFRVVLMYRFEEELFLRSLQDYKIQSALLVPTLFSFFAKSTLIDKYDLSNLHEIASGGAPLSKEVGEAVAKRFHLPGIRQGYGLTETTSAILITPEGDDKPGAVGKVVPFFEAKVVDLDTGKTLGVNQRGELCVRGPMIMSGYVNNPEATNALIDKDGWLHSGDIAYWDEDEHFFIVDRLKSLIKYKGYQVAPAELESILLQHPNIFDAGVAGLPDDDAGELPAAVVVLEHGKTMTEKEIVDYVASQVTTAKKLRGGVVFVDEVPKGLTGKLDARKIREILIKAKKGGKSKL
#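 Purified P. pyralis luciferase (10nM final) with 10uM D-luciferin and 10uM ATP (Km levels) in 50mM Tris acetate pH 7.5, 10mM Mg acetate, 0.01% Tween-20, 0.05% BSA; qHTS 6-point titration, ~60 µM downward; luminescence read.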
# ELG1 genotoxic: genotoxicity induction in ELG1-luciferase HEK293T cells | AID 504466 | Potency, µM (titrated, usually from 46 µM), for the others: at the highest dose activity change, positive = activation, usual class: activators | actives 1.3% (n = 330,000) | HEK293T ELG1-luciferase reporter, luminescence, 16 h; further: % of control where 0% means no effect; nearly all actives have a fitted effect of over 60% in size
#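 Luminescence read-out: rising ELG1-luciferase signal, reflecting elevated ELG1 protein under genetic stress, flags genotoxic compounds. Cells were treated for 16 hr at 37 °C before ONE-Glo detection.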
# Rab9 prom act: Rab9 promoter activation; AID 485297; Potency, µM (titrated, usually from 9.22 µM), for the others: at the highest dose activation, negative = inhibition, actives largely listed as activators; actives 2.8% (n = 320,000); Huh7 Rab9 promoter-luciferase reporter, luminescence, 24 h; further: % of control where 0% means no effect; nearly all actives have a fitted effect of over 60% in size
#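 Stable Rab9-luc Huh7, 1500 cells/well, 2 h settle; cmpd in DMSO, 24 h, 37 °C/5% CO2; luciferase reagent 10 min RT; luminescence.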
# Luc counter: blocks Kinase-Glo luciferase, a counter-screen artifact | Q27757 | Kinase-Glo luciferase, ATP luminescence, 8 min | Potency, µM (series often up to 38.3 µM), inactives show at the top dose activity change, negative = inhibition, most hits filed as inhibitors | actives 0.28% (n = 200,000) | AID 1379; further: on the % scale 0 is the no-effect control and ±100 the full control effect; nearly all actives have a fitted effect of over 60% in size
#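 Recombinant Kinase-Glo luciferase, 10 uM ATP (linear range), luciferin; imidazole pH 7.2 / KCl / MgCl2 / Tween / BSA buffer; 8 min RT; luminescence.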
# An asterisk follows results filed as active; ? = inconclusive; . = no result given; ! = not active in a repeat; [ ] = another dose, or the depositor's remark. The call rests on the fitted dose curve; in most records, active means well fitted curve in the direction sought with a large enough effect; inconclusive means small, poorly fitted or top-dose-only effect, or another doubt; inactive means no such curve, though single readings can be large; an effect the other way counts as inactive or inconclusive. Potency means the concentration at half of the fitted maximal effect.
SMILES,SMN2 splice enh,NPC1 promoter act,FLuc counter,ELG1 genotoxic,Rab9 prom act,Luc counter
Cc1cccc(N2CCN(c3ncnc4c3cnn4-c3ccc(Cl)cc3)CC2C)c1 (configuration not stated),.,.,-2%,.,.,.
O=C(Nc1cccc(-c2cn3cccnc3n2)c1)c1cc(Br)ccc1Cl,.,.,-4%,.,.,.
CCCCSc1nsc(NC(C)=O)n1,18µM*,2.2µM*,11µM*,?,1.4µM*,4%
O=C(N/N=C/c1cccc([N+](=O)[O-])c1)c1cccs1,13µM*,?,8.5µM*,?,?,1%
Cc1ccc(-c2onc3ccc(C(=O)/C=C/N(C)C)cc23)cc1,.,3%,15µM*,-6%,0%,.
COc1ccc(NC(=O)/C(C#N)=C/c2ccc[nH]2)c(OC)c1,.,3.2µM*,-2%,14%,?,.
N#Cc1ccc(CS(=O)(=O)c2ccccc2)cc1,6%,.,.,.,.,-1%
Oc1ccc(F)cc1-c1cc(-c2ccc3c(c2)OCCO3)n[nH]1,13µM*,3.2µM*,2.4µM*,?,1.8µM*,-5%
O=C(O)c1ccc(-c2nc3scc(-c4ccccc4)c3c(=O)[nH]2)cc1,.,0%,9.5µM*,-1%,-10%,.
CCOC(=O)c1cccc(NC(=O)CCc2c(C)nc3cc(-c4ccc(Cl)cc4)nn3c2C)c1,-21%,.,12µM*,.,.,.
COc1ccc(C2c3c(n(C)c4ccccc34)C(=O)N2CC(=O)Nc2ccccc2Cl)cc1 (configuration not stated),.,.,-10%,.,.,.
CC(NC(=O)c1ccccc1)(C(=O)O)C(=O)O,-11%[9.22 µM],.,.,.,.,-4%[7.66 µM]
COc1cccc2cc(NC(=O)C3CCCCC3)c(=O)oc12,?,3.2µM*,?,?,1.8µM*,2%
Oc1nc(Nc2ccc(Cl)cc2Cl)sc1/C=C1\C=Nc2ccccc21,3.2µM*,1%,-10%,-3%,-6%,-1%
COc1cc(/C=N/NC(=O)c2csc3c2CCCC3)cc(OC)c1O,8%,7%,-19%,-1%,0%,-5%
Cc1ccc(Cl)cc1N1CCN(CCNC(=O)Nc2ccccc2Cl)CC1,9%,.,4%,.,.,.
O=c1[nH]c(N/N=C/c2cc3c(cc2[N+](=O)[O-])OCO3)nc2ccccc12,.,4%,-2%,4%,-2%,.
CNc1oc(/C=C/c2cccc(OC)c2)nc1C#N,.,3%,15µM*,21µM*,0%,.
CCOC(=O)N1CCN(C(=O)c2ccccc2NC(=O)COc2ccccc2)CC1,.,22%,-19%,-4%,4%,.
COc1ccc(CNc2nc3c(c(=O)n(C)c(=O)n3C)n2Cc2ccccc2Cl)cc1,-3%,.,1%,.,.,.
O=C(Nc1ccc(-c2nc3cccnc3s2)cc1)c1ccco1,1.4µM*,0.5µM*,1.1µM*,0.92µM*,0.45µM*,-18%
CCOC(=O)C1CCN(C(=O)CCc2c(C)nc3cc(-c4ccccc4)nn3c2C)CC1,-17%,-4%,?,-4%,3%,0%
Cc1ccc(-n2nnc3ccccc3c2=O)cc1C,14µM*,?,2%[2.3 µM],?,3.5µM*,-16%
COc1ccc(-c2nc3cc(NC(=O)c4cc5ccccc5o4)ccc3o2)cc1,-2%,.,-4%,.,.,.
CC(C)(C)C(=O)c1sc(Nc2ccccc2)nc1N,11µM*,2µM*,5.4µM*,1.3µM*,2µM*,0%
SMILES,SMN2 splice enh,NPC1 promoter act,FLuc counter,ELG1 genotoxic,Rab9 prom act,Luc counter
COC(=O)c1c(Oc2ccc(OC)cc2)nnc(-c2ccccc2)c1-c1ccccc1,13%,.,-18%,.,.,.
CCS(=O)(=O)c1ccc(-c2csc(-c3ccc(Cl)cc3)n2)c(Cl)c1Cl,-6%,0%,?,18µM*,2%,0%
Cc1ccc(CSC2=Nc3ccccc3C3=NC(CCC(=O)NC4CCCCC4)C(=O)N23)cc1 (configuration not stated),.,.,3%,.,.,.
O=C(N/N=C/c1c(Cl)[nH]c2ccccc12)c1ccc2c(c1)OCCO2,.,?,1.5µM*,?,?,.
COc1ccccc1-c1ccc(/C=C2/C=C(C)OC2=O)o1,-17%,-2%,?,2%,1%,2%
Cc1cc(C)nc(N/N=C/c2cccc3ccccc23)n1,26%,15%,12µM*,9%,-2%,-2%
Cc1cc(NC(=O)OC2CCCCC2)ccc1[N+](=O)[O-],.,2.8µM*,7.6µM*,22%,2.8µM*,.
O=[N+]([O-])c1ccccc1/C=N/OCc1ccccc1,.,4µM*,11µM*,?,?,.
O=C(COC(=O)c1cccc([N+](=O)[O-])c1)c1ccc2c(c1)OCO2,.,3.5µM*,2.7µM*,21µM*,2.5µM*,.
COc1cc(C#N)ccc1OC(=O)Cc1cc(OC)c(OC)c(OC)c1,.,-4%,-1%,1%,-4%,.
Cc1ccc(CN2CCN(CCC(C)C)C(CCO)C2)s1 (configuration not stated),.,-3%,-1%,2%,-3%,0%
COc1ccccc1/C=C\C=N\NC(=O)c1ccco1,23%,20%,?,?,?,4%
CCC(NC(=O)c1cc(COc2ccc(F)cc2Cl)on1)c1ccncc1 (configuration not stated),.,-1%,21µM*,0%,-4%,.
N/C(=N\OC(=O)c1cccc(Cn2cc(C(F)(F)F)ccc2=O)c1)c1ccc(Cl)cc1,.,22%,15µM*,-4%,1%,.
N#CCCn1cc(/C=C(\C#N)c2nc3ccccc3s2)c(-c2ccc(F)cc2)n1,-8%,-25%,-2%,6%,1%,7%
Cc1ccc(N=Cc2nc(-c3ccco3)oc2O)cc1,12%,1%,4.3µM*,?,8%,4%
O=C1/C(=C/c2ccc(Br)cc2)Oc2cc(O)ccc21,.,23%,3.8µM*,4%,?,.
Cc1cc(C)c(NC(=O)Cn2c(=O)n(CCC(=O)N3CCc4ccccc4C3)c(=O)c3ccccc32)c(C)c1,7%,.,-10%,.,.,.
O=c1cc(NS(=O)(=O)c2ccccc2)nc(SCc2ccc(Cl)cc2)[nH]1,-1%,-1%,-1%,23µM*,-8%,3%
CC(C)c1ccc(OCC(=O)Nc2c(C(=O)c3ccc(F)cc3)oc3ccccc23)cc1,1%,.,-5%,.,.,.
COc1cc(/C=C/c2ccc3cccc(O)c3n2)cc(OC)c1OC,.,26%,?,?,23%,.
CCOC(=O)c1sc(NC(=O)c2cc(CC)on2)c(C(=O)OCC)c1C,-4%,.,-2%,.,.,.
Cc1ccc(NC(=O)c2ccc(NS(=O)(=O)c3cccc4cccnc34)cc2)cc1,.,-4%,17µM*,-2%,-3%[1.84 µM],.

# High-throughput results as filed in PubChem.
